Screens deposited in PubChem by National Center for Advancing Translational Sciences (NCATS).
The list is not random: actives were taken first. Their share in the collection is about 2.7%.
ALOX12 inh = inhibitors of human 12S-lipoxygenase ALOX12; Potency, µM (highest dose often 108 µM), inactives show at the top dose activity change, negative = inhibition, most hits filed as inhibitors; hit rate 1.1% among 580,000; purified 12hLO, xylenol orange hydroperoxide absorbance; P18054; note: potency is the fitted concentration of half-maximal effect; % is set by controls: 0 for no effect and ±100 for the full control effect
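Purified human 12hLO (150 nM final) in 25 mM Hepes, 0.01% Triton X-100, pH 7.0 was preincubated 15 min at room temperature with compound. Then 40 uM arachidonic acid was added, 30 min. Hydroperoxide was read by Fe-XO absorbance ratio 573/405 nm.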
A549 tox = A549 cytotoxicity, counter-screen for Nrf2 inhibitors; Potency, µM (doses to about 46 µM), without a hit: at the highest dose activity change, negative = cytotoxicity, hits mostly inhibitors; hit rate 0.16% among 390,000; A549 ARE-Fluc cells, CellTiter-Fluor viability, 18-24 h; note: potency is the fitted concentration of half-maximal effect; % is set by controls: 0 for no effect and ±100 for the full control effect
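Cytotoxicity counterscreen: CellTiter-Fluor fluorescence was measured in A549 ARE_Fluc cells after 18-24 h of compound exposure in a concentration series. The subsequent BugLite luminescent read reports ARE-luciferase activity.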
mIDH1 inhibitor = human IDH1 R132H inhibition; O75874; IDH1-R132H enzyme, NADPH consumption, diaphorase/resazurin fluorescence; Potency, µM (highest dose often 76.6 µM), for the others: top-dose activity change, negative = inhibition, most hits filed as inhibitors; hit rate 0.093% among 390,000; AID 602179; note: potency is the fitted concentration of half-maximal effect; % is set by controls: 0 for no effect and ±100 for the full control effect; nearly all actives have a fitted effect of over 65% in size
Target sequence (O75874 whole entry R132H, stated change not applied): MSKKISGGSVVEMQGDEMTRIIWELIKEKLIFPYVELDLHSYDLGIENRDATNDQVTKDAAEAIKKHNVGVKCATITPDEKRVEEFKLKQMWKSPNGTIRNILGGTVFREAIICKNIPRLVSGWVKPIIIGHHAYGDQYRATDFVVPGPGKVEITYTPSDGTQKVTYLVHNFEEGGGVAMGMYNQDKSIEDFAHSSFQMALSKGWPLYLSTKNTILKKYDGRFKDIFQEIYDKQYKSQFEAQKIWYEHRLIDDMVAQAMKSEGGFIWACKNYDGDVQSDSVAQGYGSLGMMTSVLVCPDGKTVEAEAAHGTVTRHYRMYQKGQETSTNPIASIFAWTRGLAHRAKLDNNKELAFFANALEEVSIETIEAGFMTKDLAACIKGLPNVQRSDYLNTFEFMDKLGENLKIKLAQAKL
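IDH1-R132H (0.5 ug/mL dispensed) in pH 7.5 Tris buffer was preincubated 30 min with compound, then given a substrate mix of 0.016 mM NADPH and 2 mM alpha-KG for 80 min at room temperature; remaining NADPH was read by diaphorase/resazurin fluorescence.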
LDHA block = LDHA (human) enzyme inhibition; hit rate 0.15% among 480,000; activity change, % (values are at about 110 or 230 µM); AID 1347041; P00338; purified LDHA, NADH/diaphorase-resazurin fluorescence; stronger effect = lower value; in the data active = activity change below about -30%; inconclusive = mostly about -25% to -30%;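 note: plate controls were DMSO wells for no effect and wells without enzyme for full effect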
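Human LDH5 (2 nM) was incubated with 0.06 mM NADH and 0.2 mM pyruvate for 5 min at room temperature in Tris pH 7.4. Remaining NADH was coupled through diaphorase/resazurin, and resorufin fluorescence was read at 0 and 20 min.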
Nrf2 inh = blocks Nrf2 signaling | A549 ARE-Fluc reporter, luciferase luminescence, 18-24 h | Potency, µM (highest dose often 46 µM), without a hit: at the top dose activity change, negative = inhibition, actives largely listed as inhibitors | hit rate 2.1% among 360,000 | AID 504444; note: potency is the fitted concentration of half-maximal effect; % is set by controls: 0 for no effect and ±100 for the full control effect; nearly all actives have a fitted effect of over 60% in size
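Concentration-response testing used A549 ARE_Fluc cells at 5000 cells/well. Following an 18-24 h compound incubation, viability was read by fluorescence (Ex 405/Em 525) and luciferase output by luminescence.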
Nrf2 ARE act = activates Nrf2 signaling | AREc32 ARE-luciferase reporter (MCF7-derived line), luminescence, 24 h | hit rate 0.31% among 410,000 | Potency, µM (top dose mostly 46.1 µM), inactives show at the top dose activation, most hits filed as activators; note: potency is the fitted concentration of half-maximal effect; % of control where 0% means no effect; nearly all actives have a fitted effect of over 65% in size
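ARE-driven firefly luciferase activity in AREc32 cells measured after a 24 hr compound exposure at 37 deg C, using Steady-Glo reagent and a 30 min room-temperature hold.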
Starred values were filed as active, the others as inactive; ? = inconclusive; . = no result given; [ ] = another dose, or the depositor's remark. Unless noted, calls come from the whole dose curve; as a rule, active = well fitted curve in the direction sought with a large enough effect; inconclusive = small, poorly fitted or top-dose-only effect, or another doubt; inactive = no such curve, though single readings can be large; an effect the other way counts as inactive or inconclusive.

SMILES	ALOX12 inh	A549 tox	mIDH1 inhibitor	LDHA block	Nrf2 inh	Nrf2 ARE act
O=C(C(c1ccccc1)c1ccccc1)N(C1CCCCC1)C1CCCCC1	1%	.	.	0	.	.
CCc1nnc(NC(=O)c2ccc(S(=O)(=O)N(CC)Cc3ccccc3)cc2)o1	0%	-13%	0%	2	21µM*	-1%
CC(=O)c1ccc(-c2ccc(-c3cc(=O)oc4c(C(C)C)ccc(C)c34)cc2)cc1	-17%	0%	-3%	-9	23µM*	1%
Cn1nc(C(=O)N2CCOCC2)cc1C(=O)Nc1ccc(F)c(F)c1	?	.	.	-2	.	.
COCCNc1nc2c(c(=O)n(C)c(=O)n2C)n1Cc1cccc(C(F)(F)F)c1	18%	-20%	9%	4	16µM*	1%
Cc1cccc(N2CCN(C(=O)c3ccc4c(c3)NC(=O)C(CSCc3cccc(F)c3)N4)CC2C)c1 (stereo not given)	22µM*	-1%	14%	-1	-6%	0%
COc1cc(-c2nc(-c3ccccc3)c(-c3ccc(F)cc3)[nH]2)cc2c1OCO2	-14%	1%	2%	-8	-9%	0%
CC1CCc2cc(F)cc3c(O)c(C(=O)NCC4CCCO4)c(=O)n1c23 (stereo not given)	-1%[57.4 µM]	-7%	7%	9	16µM*	-1%
CCc1ccc(C(=O)NC(=S)Nc2ccc(N3CCOCC3)cc2)cc1	22µM*	1%	-1%	-1	?	0%
Cc1[nH]c2ccccc2c1CCN(Cc1ccccn1)C(=S)NC(C)(C)C	-2%	.	.	3	.	.
Cc1cccc(C)c1NC(=O)COC(=O)CC1Sc2ccccc2NC1=O (stereo not given)	?	.	.	8	.	.
O=C1S/C(=C\C=C\c2ccco2)C(=O)N1c1ccc(O)cc1	40µM*	?	3%	7	12%	?
c1ccc(-c2nnc(-c3ccccc3)o2)cc1	318%	6%	10%	-2	.	4.5µM*
CCCOC(=O)C1=C(C)Nc2nnnn2C1c1cc(Br)ccc1OCC (stereo not given)	35%	.	.	-32*	.	.
CCc1nnc(SCC(=O)N2CCc3ccccc32)n1CC	-4%	0%	16%	-4	-7%	0%
Cc1ccccc1C(=O)N(C)C1CCN(CCc2ccccn2)CC1	6%	.	.	-1	.	.
CC(C)CCNC(=S)Nc1ccc([N+](=O)[O-])cc1	-30%	?	1%	-8	?	5%
Cc1ccc(NC(=O)CSc2nc3cc([N+](=O)[O-])ccc3o2)cc1	?	.	.	4	.	.
Cc1cccc(C)c1NC(=O)Cn1nc(C)c2sc3ccccc3c2c1=O	-24%	4%	-6%	-5	21µM*	0%
CCOCCOc1nc2c(c(=O)n(C)c(=O)n2C)n1Cc1cccc2ccccc12	29%	.	.	2	.	.
NC(=O)c1ccccc1NC(=O)c1ccccc1Cl	10%	7%	8%	-6	9%	0%
O=C(CCS(=O)(=O)c1ccc(F)cc1)Nc1nc(-c2ccncc2)cs1	-26%	-4%	-1%	-17	-6%	16µM*
CC(C)(Cc1ccc(O)cc1)NC(=O)CC(=O)N/N=C/c1ccc(Cl)cc1	8.9µM*	-11%	-2%	0	-1%	-1%
CCOP(=O)(OCC)C(C)(C)NC(=O)Nc1ccc(Cl)c(Cl)c1	0%	2%	1%	4	23µM*	0%
c1cncc(CNc2nc(-c3ccc4c(c3)OCO4)nc3ccccc23)c1	-29%	.	.	.	.	.
SMILES	ALOX12 inh	A549 tox	mIDH1 inhibitor	LDHA block	Nrf2 inh	Nrf2 ARE act
C[S+](=O)([O-])N1Cc2ccccc2CC2(CCCN(Cc3cccnc3)C2)C1 (stereo not given)	1%[6.33 µM]	.	.	.	.	.
c1ccc(-c2ccccc2-c2nc(-c3ccncc3)no2)cc1	-22%	12%	3%	-3	-15%	3%
O=C(Cc1cccc(C(F)(F)F)c1)NC1(c2ccccc2)CCC1	35µM*	.	.	2	.	.
CCOC(=O)Cn1cnc2c(cnn2-c2ccc(OC)cc2)c1=O	?	-1%	3%	-2	?	0%[9.22 µM]
COc1ccccc1NS(=O)(=O)c1cc(NC(=O)c2ccncc2)ccc1N1CCCC1	0%	-16%	3%	-11	21µM*	2%
CS(=O)(=O)Nc1ccccc1C(=O)Nc1cccc(Cl)c1	6%[57.4 µM]	-3%	-2%	-2	?	0%
COc1cc(OC)cc(-c2cc3nc(C)c(CCC(=O)NCc4ccc(Cl)cc4)c(C)n3n2)c1	-14%	6%	11%	0	10µM*	-4%
COc1ccc(NC(=O)c2cc(-c3ccc[nH]3)n[nH]2)cc1F	-15%	.	.	.	.	.
Cc1cc(Cl)ccc1OC(C)C(=O)Nc1ccc(S(=O)(=O)Nc2cnc3ccccc3n2)cc1 (stereo not given)	?	-16%	0%	-6	8.2µM*	0%
S=C(N/N=C1\CCc2ccccc21)NC1CCCCC1	45µM*	15%	-4%	-1	?	17%
O=C(c1ccccc1)C1OC1C(=O)c1ccccc1 (stereo not given)	?	-10%	3%	-9	?	13µM*
CCN(CC(=O)Nc1c(F)cccc1F)C(=O)c1ccc(N2CCCCC2)c([N+](=O)[O-])c1	-64%	-12%	7%	3	16µM*	0%
CC(=O)N1CCc2c(sc3c2c(=O)n(Cc2ccccc2)c(=O)n3Cc2ccccc2Cl)C1	-9%	?	-21%	-1	18µM*	-1%
COc1cccc(-c2cc(C(=O)O)c3cc(C)cc(C)c3n2)c1	-2%	.	.	6	.	.
Cn1cc(C(F)(F)F)ccc1=S	-28%	.	.	10	.	.
O=C1COc2ccc(OCc3ccccc3)nc2CN1Cc1ccc(F)cc1	-10%[176 µM]	.	.	.	.	.
CCN1/C(=C/c2cc[n+](CCCS(=O)(=O)[O-])c3ccccc23)Sc2ccccc21	?	-22%	7%	-18	1%	0%
COc1cc(/C=C2/C(=O)ON=C2c2ccccc2)ccc1O	?	?	4%	-17	15%	6%
Cc1c(C(=O)N2CCOCC2)oc2ccc(S(=O)(=O)N3CCCC3)cc12	0%	-1%	-5%	-6	-13%	1%
COc1cc(/C=N/Nc2ccccc2[N+](=O)[O-])cc(OC)c1O	-22%	-19%	4%	1	-20%	10µM*
C[C@@H]1CC=C[C@H]2[C@H]1C(=O)N(Cc1ccccc1)[C@H]2c1ccc2ccccc2c1	-17%	?	-5%[38.3 µM]	-2	21µM*	1%
O=C(O)CNC(=O)c1cc(-c2ccccc2)nc2ccccc12	2%	.	.	-17	.	.
